S2 tox: reduces viability in counter-screen for ATXN expression inhibitors | AID 651635 | 0.49% of 400,000 active | S2 cells (HEK-293 line with an ATXN2-luciferase reporter) viability, CellTiter-Fluor protease fluorescence, 24 h | Potency, µM (highest dose often 56.7 µM), actives largely listed as cytotoxic; also: nearly all actives have a fitted effect of over 40% in size
Nrf2 activator: activators of Nrf2 (ARE) signaling; 0.31% of 410,000 active; AREc32 ARE-luciferase reporter (MCF7-derived line), luminescence, 24 h; Potency, µM (titrated, usually from 46.1 µM), for the others: at the highest dose activation, most hits filed as activators; also: % of control where 0% means no effect; nearly all actives have a fitted effect of over 65% in size
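Nrf2 activation is followed as ARE-luciferase induction in the AREc32 line after one day of compound treatment; luminescence is read with Steady-Glo.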
A549 tox: kills or reduces viability of A549 cells in Nrf2 counter-screen | A549 ARE-Fluc cells, CellTiter-Fluor viability, 18-24 h | Potency, µM (doses to about 46 µM), for inactives: at the top dose activity change, negative = cytotoxicity, most hits filed as inhibitors | 0.16% of 390,000 active | AID 504648; also: % is scaled to controls: 0 for no effect and ±100 for the full control effect
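A549 ARE-Fluc cells in 5% FBS OPTI-MEM, 5000 cells/well, rested 2 h then exposed to compounds in concentration-response for 18-24 h at 37 °C. Viability by CellTiter-Fluor fluorescence (Ex 405/Em 525) after 30 min; luciferase luminescence (BugLite, 15 min, RT) read afterwards.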
ATXN2 expr inh: reduces ATXN2 reporter expression in HEK-293 cells; 0.72% of 360,000 active; HEK-293 ATXN2-luciferase reporter, luminescence, 24 h; AID 1745845; Potency, µM (top dose mostly 57 µM), without a hit: at the highest dose activity change, negative = inhibition, hits mostly inhibitors; also: % is scaled to controls: 0 for no effect and ±100 for the full control effect; nearly all actives have a fitted effect of over 55% in size
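ATXN2-luciferase reporter cells (luciferase flanked by upstream and downstream ATXN2 gene portions) were treated 24 h at 37 °C with compounds at up to 57 uM. SteadyGlo luminescence gave expression; GF-AFC fluorescence gave viability.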
Nrf2 inh: Nrf2 pathway inhibition; A549 ARE-Fluc reporter, luciferase luminescence, 18-24 h; Potency, µM (series often up to 46 µM), for the others: top-dose activity change, negative = inhibition, usual class: inhibitors; 2.1% of 360,000 active; also: % is scaled to controls: 0 for no effect and ±100 for the full control effect; nearly all actives have a fitted effect of over 60% in size
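Reporter: ARE-Fluc in A549. Exposure: 18-24 h, 37 °C, 5% CO2, 5% FBS OPTI-MEM. Readouts: fluorescent cytotoxicity (CellTiter-Fluor), then luminescent Nrf2 signal after BugLite.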
* hit, by the source's call; i = inactive; u = inconclusive; x = no result shown; ! = a repeat was not active; [ ] = another dose, or the depositor's remark. Shown are actives, neighbours in structure and some others; about 2.9% of the full set was active somewhere. Calls follow the shape of the dose curve; as a rule, active = well fitted curve in the direction sought with a large enough effect; inconclusive = small, poorly fitted or top-dose-only effect, or another doubt; inactive = no such curve, though single readings can be large; an effect the other way counts as inactive or inconclusive. Potency is read from the fitted curve at half-maximal effect.

SMILES	S2 tox	Nrf2 activator	A549 tox	ATXN2 expr inh	Nrf2 inh
CN(C)CC[C@H](c1ccc(Br)cc1)c1ccccn1	i	x	x	x	x
O=C(COc1ccc(F)cc1)NC1CC(=O)N(c2ccc3c(c2)OCCO3)C1 (stereo unspecified)	i	0.0%	-3.8%	10.8%	x
O=C(COC(=O)c1ccc2c(c1)S(=O)(=O)c1ccccc1C2=O)NC1CC1	i	-0.7%	4.7%	0.9%	-4.5%
CCCCCCN1CC(O)=C(c2ccccc2)C1=N	i	0.1%	2.6%	8.9%	x
Cc1c(C(=O)NCCc2ccc(Cl)cc2)sc2nc3n(c(=O)c12)CCCC3	x	4.1%	u	x	u
CC1=C(C#N)C(c2ccccc2)C2=C(N1)c1ccccc1C2=O (stereo unspecified)	i	-0.3%	u	-25.2%	23.1µM*
O=C1C(Cl)=C(Nc2ccc3cn[nH]c3c2)C(=O)c2ccccc21	14.1µM*	-3.5%	u	20µM*	u
COc1ccccc1C(=O)NNC(=O)c1cccc(Br)c1	i	6.31µM*	15.6%	21.2%	u
CC(C)C(=O)N1CCN(c2nc(-c3ccc(Cl)cc3)cs2)CC1	u	3.6%	-2.9%	x	u
CCC1=C/C(=C/c2sc3ccccc3[n+]2CC)CC(C)(C)C1	i	u	-0.2%	-33.9%	0.9%
Cc1occc1C(=O)Nc1cccc(-c2nc(CNC(=O)c3ccc(N4CCCCC4)cc3)c(C)o2)c1	i	x	x	x	x
Cc1nc2ccc(NS(=O)(=O)c3ccc(C)c(C)c3)cc2s1	i	0.1%	-16.8%	-23.3%	u
CC(C)(O)c1cc2ccc(C#Cc3ccsc3)cc2c(=O)o1	i	5.01µM*	0.7%	4.1%	14.1%
Cc1ccccc1N(C)C1=N[S+](=O)([O-])c2ccccc21	x	x	1.2%	x	-1.9%
COC(=O)c1ccc(NC(=O)CC2C(=O)N(c3cccc(OC)c3)C(=O)N2Cc2cccs2)cc1 (stereo unspecified)	x	5.5%	1.2%	x	36.2%
CC(C)=CCc1c(O)cc2c(=O)c3ccc(O)cc3oc2c1O	u	15.6%	-0.3%	22.9%	u
Cc1ccc(C)c(CN2CCC(CNC(=O)Nc3ccc(Br)cc3F)CC2)c1	u	3.1%	-25.1%	20µM*!	-23.6%
COc1ccc(-c2ccccc2[C@H]2[C@@H]3C=CC[C@@H](C)[C@@H]3C(=O)N2Cc2ccccc2)cc1	i	2.7%	u	u	18.4µM*
Cn1cc(S(=O)(=O)N2CCc3ccccc32)cc1C(=O)Nc1ccc(Cl)cc1	i	2.8%	-15.6%	-18.7%	8.2µM*
CCC(=O)N[C@H]1CC[C@H](C(=O)N(C)c2ccc(-c3nc4ccccc4o3)cc2)C1	x	x	x	22.9%	x
Cc1cc(Nc2cccc(F)c2)n2nc(-c3ccco3)nc2n1	x	6.1%	4.5%	x	x
O=C(Nc1ccccc1O)c1cccc(NC(=O)c2ccco2)c1	i	7.94µM*	0.3%	-3.9%	9.4%
CC(C)(C)OC(=O)N[C@@H](Cc1ccccc1)c1nnc(SCC(=O)O)o1	i	-0.6%	-11.2%	7.2%	-3.3%
Cn1c(=O)n(C)c2cc(NC(=O)CCl)ccc21	x	u	u	-35.6%	18.4µM*
O=C(Nc1cc(Cl)ccc1O)c1cc(-c2ccco2)on1	i	6.31µM*	-4.0%	57.3%	-12.3%
SMILES	S2 tox	Nrf2 activator	A549 tox	ATXN2 expr inh	Nrf2 inh
CCN(CC)CCCNC(=O)c1nn(C)c2c1CS(=O)(=O)c1ccccc1-2	i	-0.5%	-2.8%	0.6%	18.4µM*
CSc1ccc(CNc2ncc(-c3ccccc3)n2C)cc1	i	5.3%	16.8%	0.9%	x
O=C(Cc1cccs1)N/N=C/C=C/c1ccco1	i	12.6µM*	12.1%	25.0%	13.3%
CCS(=O)(=O)c1ncc(Cl)c(C(=O)Nc2ccc(S(=O)(=O)N3CCCC(C)C3)cc2)n1 (stereo unspecified)	8.91µM*	u	u	8.91µM*	u
COCCNC(=O)C(=O)N/N=C/c1cccs1	i	-1.1%	9.9%	x	8.6%
Nc1nonc1C(=O)NCCNc1ncccc1[N+](=O)[O-]	i	2.3%	u	-11.8%	18.4µM*
Cc1ccc(S(=O)(=O)c2nc(NN(C)C)sc2Cl)cc1	i	0.5%	-17.5%	-11.2%	23.1µM*
CN(C)S(=O)(=O)c1cc(NC(=O)c2ccc(-n3ccnc3)c([N+](=O)[O-])c2)ccc1Cl	i	2.8%	-6.2%	-29.5%	18.4µM*
CC[n+]1c(/C=C2\C=C(C)CC(C)(C)C2)sc2ccccc21	u	u	-13.4%[1.84 µM]	u	16.4µM*
CCOC(=O)c1ccccc1NC(=O)CN(c1ccccc1OC)S(=O)(=O)c1ccc(C)cc1	i	6.3%	12.0%	-4.0%	x
CCc1nnc(NC(=O)/C=C/c2ccco2)s1	i	4.47µM*	u	29.6%	19.9%
Cc1ccc(C(=O)N(Cc2cc3cc4c(cc3nc2N2CCOCC2)CCC4)CC2CCCO2)cc1 (stereo unspecified)	i	x	x	x	x
O=S(=O)(c1ccc(Cl)cc1)N1CCCC(c2nc(-c3ccc(F)cc3)no2)C1 (stereo unspecified)	i	0.0%	-3.8%	-4.2%	u
Cc1nc2ccc(NS(=O)(=O)c3c(F)cc(F)cc3Br)cc2s1	x	-0.2%	-0.9%	x	20.6µM*
CCN(C(=O)CSc1nnc(-c2cc(OC)c(OC)c(OC)c2)o1)c1ccccc1	i	7.6%	1.6%	4.9%	-14.0%
Cc1ccc(C2=Nc3ccc(Cl)cc3OC2)cc1	x	x	x	38.4%	x
Clc1ccc(-c2nnc(Sc3nc4ccccc4o3)c3ccccc23)cc1	u	u	-26.4%	u	18.4µM*
O=C1N[C@@H](Cc2ccccc2)COC(=O)[C@H](Cc2ccc(F)cc2)CC/C=C/C[C@H]1CC(=O)N(CCO)Cc1ccccc1	u	-3.3%	-26.2%	0.0%	23.1µM*
C=CCC[C@@H](Cc1ccc(F)cc1)C(=O)OC[C@@H](NC(=O)[C@@H](CC=C)CC(=O)N(CCO)Cc1ccccc1)c1ccccc1	u	-3.5%	u	u	23.1µM*
CCCC(c1nnnn1CC1CCCO1)N1CCN(c2cc(Cl)ccc2C)CC1 (stereo unspecified)	i	3.3%	u	-35.0%	25.9µM*
CC1(C)[C@@H](OC(=O)CCC(=O)O)CC[C@]2(C)[C@H]3C(=O)C=C4[C@@H]5C[C@@](C)(C(=O)O)CC[C@]5(C)CC[C@@]4(C)[C@]3(C)CC[C@@H]12	i	x	x	7.5%	x
COc1ccc([C@H]2C[C@H](O)[C@@H](n3cc(-c4ccc(F)cc4)nn3)CN2Cc2cccs2)cc1	28.2µM*	-2.9%	x	15.8µM*	x
CN1C(=O)Cc2cc(S(=O)(=O)CCC(=O)N3CCN(c4cccc(Cl)c4)CC3)ccc21	i	2.2%	-1.3%	-20.8%	-5.1%
COc1ccc(C(=O)N2CCC(C(=O)c3ccc(F)cc3)CC2)cc1	i	0.2%	-0.9%	-5.0%	-32.1%
COc1ccc(N(C)C(=O)c2cc(S(=O)(=O)N3CCc4ccccc43)cn2C)c(OC)c1	x	0.2%	u	x	18.4µM*

Source: PubChem
